In PubChem BioAssay (Tox21):
“And” between values parts separate entries of the source, which are not always exact repeats. Identical values can stand only once. Inconclusive results are not listed. Where a structure was tested more than once in an assay, its records may differ in their call. The source made the active and inactive calls. Unless noted, calls follow the shape of the dose curve; as a rule, active = well fitted curve in the direction sought with a large enough effect in the repeat runs; inconclusive = weak or mixed curves; inactive = no such curve, though single readings can be large; an effect the other way counts as inactive or inconclusive.

Columns and labels:
[1] = qHTS assay to identify small molecule agonists of the vitamin D receptor (VDR) signaling pathway - cell viability counter screen (AID 743224); also: nearly all actives have a fitted effect of over 50% in size; also: potency is read from the fitted curve at half-maximal effect
Summary of the method: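 VDR-bla cell line, quantitative HTS format; 16 h compound incubation (37C, 5% CO2); ATP-based CellTiter-Glo luminescence measured in the reporter assay wells.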

[2] = qHTS assay to identify small molecule agonists of the NFkB signaling pathway (AID 1159509; active = well fitted curve in the direction sought with a large enough effect in the signal ratio in the repeat runs, not every such curve was filed as active; the % refers to the signal ratio; also: series mostly up to about 61 µM)
Summary of the method: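 After overnight attachment, reporter cells received test compounds, DMSO or positive controls and were incubated 5 hr at 37 C. FRET substrate was then added for 1.5 hr at room temperature before dual-emission fluorescence reading.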

[3] = qHTS assay to identify small molecule agonists of the NFkB signaling pathway - cell viability counter screen (AID 1159515; calls by dose curve; also: series mostly up to about 61 µM; nearly all actives have a fitted effect of over 55% in size)
Summary of the method: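 Viability in NFkB-bla ME-180 cells was measured by CellTiter-Glo luminescence, 30 min room temperature, in wells already treated 5 hr with compounds and read for reporter FRET.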

[4] = qHTS assay to identify small molecule agonists of the endoplasmic reticulum stress response signaling pathway (AID 1159516; active = well fitted activation curve with a large enough effect in the signal ratio in the repeat runs, not every such curve was filed as active; the % refers to the signal ratio)
Summary of the method: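 ER stress element reporter (bla) in HeLa. 1,500 cells/well, overnight attachment; 5 hr compound; 2 hr RT substrate; dual-emission fluorescence.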

[5] = qHTS assay to identify small molecule agonists of the endoplasmic reticulum stress response signaling pathway - cell viability counter screen (AID 1159517; calls by dose curve;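 also: HeLa cells carrying an ER stress response element beta-lactamase reporter; series mostly up to about 61 µM; nearly all actives have a fitted effect of over 50% in size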)
Summary of the method: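 Counter-screen wells were identical to the reporter wells. Cells were plated at 1,500 per well and dosed for 5 hr, then read for luminescence 30 min after CellTiter-Glo addition.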

[6] = molecular target: Nuclear receptor ROR-gamma (Homo sapiens) (UniProt P51449); assay: qHTS assay to identify small molecule antagonists of the retinoid-related orphan receptor gamma (ROR-gamma) signaling pathway (AID 1159521;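 also: CHO cells with doxycycline inducible ROR-gamma driving an RORE luciferase reporter; top concentration of the series differs between compounds; nearly all actives have a fitted effect of over 50% in size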)
Summary of the method: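 Decreased RORE-driven luciferase luminescence indicates antagonism. Tet-on RORγ CHO cells received compound, then 1 uM final doxycycline 2 h later; signal read after 16 h incubation.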

[7] = qHTS assay to identify small molecule agonists of the AP-1 signaling pathway - cell viability counter screen (AID 1159525; calls by dose curve; also: nearly all actives have a fitted effect of over 55% in size)
Summary of the method: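 AP-1-bla ME-180 cells in Opti-MEM with 0.5% dialyzed FBS, compound exposure 5 h at 37 C in 15-point titration. Viability read in the same wells as ATP content by CellTiter-Glo luminescence, normalised to tetra-n-octylammonium bromide and DMSO controls.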

[8] = qHTS assay to identify small molecule agonists of the AP-1 signaling pathway (AID 1159526; calls by dose curve)
[9] = qHTS assay to identify small molecule agonists of the RXR signaling pathway - cell viability counter screen (AID 1159529);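 also: HEK 293T cells carrying an RXR-alpha UAS beta-lactamase reporter; series mostly up to about 77 µM; nearly all actives have a fitted effect of over 50% in size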
Summary of the method: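 In this parallel viability measure, GeneBLAzer RXR-alpha HEK 293T cells (2% charcoal-stripped FBS) were given a 5 hr preincubation, treated with compounds 16 hr at 37 C, and read by CellTiter-Glo luminescence.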

[10] = qHTS assay to identify small molecule antagonists of the retinoid acid receptor (RAR) signaling pathway - cell viability counter screen (AID 1159551); also: nearly all actives have a fitted effect of over 35% in size
Summary of the method: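 Following overnight attachment, C3RL4 reporter cells received DMSO-dissolved compounds and then retinol (1 uM final). Six hours later at 37 C, ATP content was measured by CellTiter-Glo luminescence.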

[11] = qHTS assay to identify small molecule antagonists of the estrogen related receptor (ERR) signaling pathway from Tox21 library - cell viability counter screen (AID 1224834); also: nearly all actives have a fitted effect of over 30% in size
Summary of the method: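 Viability readout (CellTiter-Fluor fluorescence, 30 min at 37 C) multiplexed with the ERR assay; cells treated 17.5 h at 37 C with compounds delivered in DMSO.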

[12] = molecular target: Luciferin 4-monooxygenase (Photinus pyralis) (UniProt P08659); assay: qHTS assay to identify small molecule inhibitors of firefly luciferase (AID 1224835); also: series mostly up to about 120 µM; nearly all actives have a fitted effect of over 25% in size
Chain of Luciferin 4-monooxygenase (Photinus pyralis) (P08659 whole entry, looked up): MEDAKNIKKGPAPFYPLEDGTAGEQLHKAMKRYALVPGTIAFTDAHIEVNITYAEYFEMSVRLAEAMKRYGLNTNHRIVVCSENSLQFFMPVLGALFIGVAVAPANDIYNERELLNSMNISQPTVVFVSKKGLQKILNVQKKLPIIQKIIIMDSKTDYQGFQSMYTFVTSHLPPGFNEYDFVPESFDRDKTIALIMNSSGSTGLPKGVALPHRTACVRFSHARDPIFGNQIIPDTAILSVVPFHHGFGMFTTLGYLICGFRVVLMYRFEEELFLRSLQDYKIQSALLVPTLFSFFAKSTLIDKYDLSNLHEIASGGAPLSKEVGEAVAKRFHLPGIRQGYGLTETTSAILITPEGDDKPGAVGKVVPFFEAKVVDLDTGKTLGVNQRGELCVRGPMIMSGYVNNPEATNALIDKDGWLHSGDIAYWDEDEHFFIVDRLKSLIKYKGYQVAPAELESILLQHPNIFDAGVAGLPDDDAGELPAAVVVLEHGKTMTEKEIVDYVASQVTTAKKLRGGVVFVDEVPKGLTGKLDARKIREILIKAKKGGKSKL
Summary of the method: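 Biochemical qHTS: compounds run as interplate titrations against purified firefly enzyme, with D-luciferin and ATP each at its KM concentration. Light output recorded by CCD imaging.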

[13] = qHTS assay to identify small molecule agonists of the constitutive androstane receptor (CAR) signaling pathway - cell viability counter screen (AID 1224836); also: series mostly up to about 92 µM; nearly all actives have a fitted effect of over 45% in size
Summary of the method: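 Using CellTiter-Fluor, viability of HepG2 cells harbouring hCAR and CYP2B6-2.2kb was measured following 23 h incubation with a 15-concentration compound series plus PK11195 (0.75 uM final).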

[14] = qHTS assay to identify small molecule antagonists of the vitamin D receptor (VDR) signaling pathway - cell viability counter screen (AID 743225); also: nearly all actives have a fitted effect of over 50% in size
Summary of the method: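 Parallel cytotoxicity test: VDR-UAS-bla HEK 293T, 3 nM (final) 1-alpha,25-dihydroxyvitamin D3 with test compound, 16 h, 37C. Endpoint is CellTiter-Glo luminescence in the same wells.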

[15] = qHTS assay to identify small molecule antagonists of the retinoid-related orphan receptor gamma (ROR-gamma) signaling pathway - cell viability counter screen (AID 1159520); also: nearly all actives have a fitted effect of over 50% in size
Summary of the method: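 Tet-on ROR gamma CHO cells were given compounds for 2 hr, then doxycycline hyclate at 1 uM final, and incubated 16 hr at 37 C. Viability was measured as ATP content by CellTiter-Glo luminescence.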

[16] = molecular target: Retinoic acid receptor RXR-alpha (Homo sapiens) (UniProt P19793); assay: qHTS assay to identify small molecule agonists of the RXR signaling pathway (AID 1159527; calls by dose curve; also: nearly all actives have a fitted effect of over 35% in size)
Chain of Retinoic acid receptor RXR-alpha (Homo sapiens) (P19793 whole entry, looked up): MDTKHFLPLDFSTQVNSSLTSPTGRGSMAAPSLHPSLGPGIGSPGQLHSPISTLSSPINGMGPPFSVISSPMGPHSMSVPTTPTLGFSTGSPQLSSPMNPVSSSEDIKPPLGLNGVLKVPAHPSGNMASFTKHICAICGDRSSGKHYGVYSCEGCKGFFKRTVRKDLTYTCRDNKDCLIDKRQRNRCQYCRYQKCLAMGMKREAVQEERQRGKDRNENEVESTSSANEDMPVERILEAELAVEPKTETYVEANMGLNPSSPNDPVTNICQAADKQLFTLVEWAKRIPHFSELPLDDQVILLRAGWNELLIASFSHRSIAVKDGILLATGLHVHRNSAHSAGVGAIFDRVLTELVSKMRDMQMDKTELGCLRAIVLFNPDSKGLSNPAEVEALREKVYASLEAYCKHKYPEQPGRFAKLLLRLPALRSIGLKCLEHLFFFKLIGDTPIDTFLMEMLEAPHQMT
Summary of the method: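 16 hr incubation of compound-treated RXR-alpha-UAS-bla HEK 293T cells (2% charcoal-stripped FBS, 37 C) preceded a 2 hr room-temperature LiveBLAzer FRET substrate step and blue/green fluorescence measurement.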

[17] = qHTS assay to identify small molecule antagonists of the retinoic acid receptor (RAR) signaling pathway (AID 1159552; also: nearly all actives have a fitted effect of over 50% in size)
Summary of the method: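 C3RL4 RARE-luc cells, overnight plating; retinol 1 uM final added right after compound; 6 hr 37 C; luciferase read at 30 min RT.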

[18] = qHTS assay to identify small molecule agonists of the retinoic acid receptor (RAR) signaling pathway (AID 1159553)
Summary of the method: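 Cell line C3RL4, RARE luciferase reporter. Treatment: compounds in DMSO, 6 hr, 37 C, 5% CO2, after overnight plating. Detection: luminescence, 30 min RT after reagent.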

Measured: Potency

CN(C)CCOCCN(C)C
not listed: [14] | [15] | [16] | [17] | [18]
inactive: all other assays above

O=S1(=O)CC=CC1
inactive: all assays above

CCCCCOC(C)=O
inactive and 49 µM (active): [1]
not listed: [6] | [16]
inactive: all other assays above

CCCC(C)=O
not listed: [15] | [16]
inactive: all other assays above

CC1CCC(C(C)C)C(O)C1 (stereo unspecified)
not listed: [15]
inactive: all other assays above

CCCCN(CCCC)CCCC
not listed: [14] | [15] | [17] | [18]
inactive: all other assays above

O=c1[nH]nnc2ccccc12
not listed: [17] | [18]
inactive: all other assays above

CCCCCCCCCC
not listed: [17] | [18]
inactive: all other assays above
